# Assay outcomes: PubChem, The Scripps Research Institute Molecular Screening Center
# FBW7 act: FBW7 E3 ligase activators, primary screen, biochemical, AlphaScreen, human | AlphaScreen FBW7–phospho-cyclin E peptide binding, activator screen | 650,000 tested, 0.13% active | normalized activity (activation), % at 26.1 µM | AID 1259310, 2017 | F-box/WD repeat-containing protein 7 (Homo sapiens), Q969H0; in the data active means normalized activity above about 1.9%;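 further: purified mutant Fbw7 with reduced substrate affinity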
# GPR151 activ: activators of human GPR151, primary screen, cell-based, PathHunter beta-arrestin, luminescence. PathHunter beta-arrestin GPR151 cells. 650,000 tested, 1% active. AID 1508602, 2020. G-protein coupled receptor 151 (Homo sapiens), Q8TDV0. activation, % at 11.2 µM; in the data active means activation above about 4.9%;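 further: 0% = median of compound wells and 100% = cells with positive control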
# Target sequence (Q8TDV0 whole entry, looked up): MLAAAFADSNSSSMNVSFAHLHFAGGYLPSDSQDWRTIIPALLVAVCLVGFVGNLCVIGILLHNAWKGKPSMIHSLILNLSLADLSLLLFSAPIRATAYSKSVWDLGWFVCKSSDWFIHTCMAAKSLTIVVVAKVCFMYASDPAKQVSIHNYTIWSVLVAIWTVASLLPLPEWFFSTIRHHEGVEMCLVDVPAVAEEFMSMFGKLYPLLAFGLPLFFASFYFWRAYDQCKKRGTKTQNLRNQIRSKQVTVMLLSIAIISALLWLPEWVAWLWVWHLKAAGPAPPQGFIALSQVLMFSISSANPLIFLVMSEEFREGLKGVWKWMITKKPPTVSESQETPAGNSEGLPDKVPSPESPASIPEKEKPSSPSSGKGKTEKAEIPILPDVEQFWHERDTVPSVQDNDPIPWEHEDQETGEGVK
# TEAD-YAP block: TEAD-YAP interaction inhibition, primary screen, TEAD-YAP interaction inhibitor project, luminescence, HEK-TIYL cells. TEAD-Gal4/YAP UAS-luciferase luminescence. inhibition, % at 9.12 µM. 640,000 tested, 1.4% active; in the data active means inhibition above about 32%;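 further: 0% = median of test compound wells and 100% = reference inhibitor wells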
# MITF inh: MITF inhibitors, primary screen, biochemical, AlphaScreen, human | Microphthalmia-associated transcription factor (Homo sapiens), O75030 | AID 1259374, 2018 | inhibition, % at 2.6 µM | AlphaScreen MITF homodimerization, bead proximity signal | 650,000 tested, 0.91% active; in the data active means inhibition above about 50%;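 further: 0% = vehicle wells with protein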
# * hit, by the source's call; nt = no result given. The list is not random: actives were taken first. Their share in the collection is about 3.4%.
SMILES,FBW7 act,GPR151 activ,TEAD-YAP block,MITF inh
CCn1c(SCC(=O)Nc2cccc(NC(C)=O)c2)nnc1-c1cccs1,-0.1,0.4,-0.2,-6.2
COc1ccc(CCNC(=O)c2cccc(Nc3ccncc3)n2)cc1,0.2,4.3,2.4,-1.8
CC1=CC(C)(C)N(C(=O)Nc2ccc(Cl)cc2)c2ccc(C)cc21,0.0,-0.9,-10.5,7.4
COc1ccccc1CNC(=O)CCc1c(C)nc2c(c(C)nn2C(C)(C)C)c1C,0.1,3.1,-0.2,5.2
Nc1nc(NC2CC2)cc(N2CCN(c3ccccn3)CC2)n1,-0.1,0.6,-6.9,0.9
CC1(C)CC(=O)C(C(C2=C(O)CC(C)(C)CC2=O)c2ccccc2O)C(=O)C1 (centres undefined),0.4,0.0,-4.2,8.5
CC(=O)OC1C2CC(C1I)C(C(F)(F)F)(C(F)(F)F)N2 (centres undefined),0.0,-0.3,0.8,10.0
CCOC(=O)c1c(NC(=O)CSc2nc(C)nc3sc4c(c23)CCC4)sc2c1CCC2,0.0,-1.6,5.5,0.1
COc1ccc(CCNC(=O)c2cccc(Nc3ccc(-n4ccnc4)cc3)n2)cc1,-0.1,-0.3,49.0*,4.5
COc1cc(/C=C2\C(=O)NC(=O)N(c3ccccc3C)C2=O)cc(Br)c1O,-0.4,-0.4,6.8,-15.3
O=C1OCC2=C1C(c1ccccc1Br)c1cc3c(cc1N2)OCO3 (centres undefined),0.0,0.2,39.9*,6.6
CNC(=O)c1ccccc1Nc1cc(NC(=O)Cc2ccsc2)ncc1C(F)(F)F,0.1,-0.1,76.9*,-8.5
Cc1cc(=O)[nH]c(N2C(=O)c3ccccc3C2=O)n1,0.5,-0.4,-8.6,-11.4
COc1cc(OC)cc(-c2cc3nc4c(c(NCCCn5ccnc5)n3n2)CCCC4)c1,2.4*,-0.1,2.9,6.1
COCCCNCCOCCOc1ccc(Cl)cc1C(C)(C)C,0.0,-0.7,-1.4,4.5
O=[N+]([O-])c1nn(-c2ccc3c(c2)OCCO3)n(O)c1=Nc1ccccc1,-0.3,-1.2,88.8*,0.0
CC1(C)CC(NC2=C(Cl)C(=O)c3ccccc3C2=O)CC(C)(C)N1,0.1,-1.5,8.9,11.7
Cc1ccc(O)c(N=Nc2ccc(S(=O)(=O)O)cc2)c1,-0.1,-7.2,14.0,9.4
CC(=O)Nc1cccc(-c2nc(-c3ccccc3)nc3ccccc23)c1,1.9*,0.6,4.6,14.8
O=C(Nc1ncc([N+](=O)[O-])s1)c1ccc(Br)cc1F,0.1,-12.3,84.8*,-4.8
Cc1ccc(S(=O)(=O)Nc2ccccc2C(=O)Nc2nccs2)cc1,0.1,-0.2,39.0*,21.2
Cc1cc(C)c2c3c1C1C=CCC1CN3C(C(=O)O)C1CC=CC21 (centres undefined),2.5*,0.1,-1.6,25.0
CN(Cc1ccccc1)c1cc(-c2cccnc2)nc(-c2cccnc2)n1,-0.1,-0.8,9.5,2.8
O=C(Nc1nc2ccc3ccccc3c2s1)c1ccc(Br)cc1,0.1,-0.4,2.2,-11.8
COc1cc(C(=O)N/N=C/c2ccc(O)cc2)cc(OC)c1OC,0.1,-1.0,56.8*,3.4
SMILES,FBW7 act,GPR151 activ,TEAD-YAP block,MITF inh
CN1C(=O)c2cccc(N3CCN(C(=O)Cc4ccsc4)CC3)c2C1=O,-0.1,-1.3,-19.9,-2.2
COc1ccc(S(=O)(=O)Nc2cc3c(cc2C(C)=O)OCO3)cc1,0.3,0.9,38.2*,11.5
Clc1ccc(OCCCCN2CCNCC2)cc1,0.0,2.0,-15.2,-1.6
CC(Nc1cccc2ccccc12)C(=O)N/N=C/c1ccc(O)cc1 (centres undefined),-0.2,-0.4,34.4*,8.1
O=C(COc1ccccc1F)Nc1nccs1,-0.1,-8.1,-1.4,5.9
CCOc1ccccc1C1CC(=O)NC2=C1C(=O)CCC2 (centres undefined),0.0,0.2,40.5*,21.3
C=CCc1cc(Cl)ccc1OCCNCCOC,0.3,4.0,5.4,43.7
Cc1ccc(C(=O)Nc2ccc(F)cc2)c(Cl)c1,0.1,-3.2,61.9*,5.2
Cc1ccc2nsnc2c1S(=O)(=O)Nc1ccc(I)cc1,-0.4,-1.0,54.5*,7.0
COc1ccc(/C=N/Nc2ncnc3nc[nH]c23)cc1O,0.4,0.0,36.9*,10.0
Cc1cc(C(=O)NC2CC2)c2ccccc2n1,0.0,0.5,2.3,-1.8
Cc1cnc(N2CCOCC2)nc1Nc1ccc(N2CCOCC2)cc1,-0.1,-0.8,5.2,15.0
CC(=C/c1ccccc1)/C=N/NC(=O)c1ccccn1,-0.1,-3.0,-7.2,19.1
COC(=O)c1sc(N)c(C(=O)OC)c1COC(=O)c1c(C)noc1C,0.2,-0.8,46.5*,8.6
COc1ccc(C(=O)Nc2noc3ccccc23)cc1,0.0,-11.4,86.1*,-4.9
CCOC(=O)C1=C(C)N=c2s/c(=C/c3cccc([N+](=O)[O-])c3)c(=O)n2C1/C=C/c1ccccc1 (centres undefined),0.0,0.2,-5.6,5.0
CN1CCc2c(sc3c2C(=O)NC(c2ccc(O)c(O)c2)N3)C1 (centres undefined),-0.3,-0.1,-0.9,65.9*
CCc1cccc(NS(=O)(=O)c2ccc3c4c2CC(=O)N4CC(C)S3)c1 (centres undefined),-0.1,0.3,36.3*,-2.7
O=C1NC(=Nc2ccccc2)S/C1=C/c1ccc(C(=O)O)cc1,-0.2,0.5,0.9,1.2
Cc1c(C(=O)Nc2ccc3c(c2)OCCO3)sc2nc[nH]c(=O)c12,-0.1,-2.1,-3.1,5.4
Cc1noc(C)c1NC(=O)N1CCC2(CC1)NCCc1c2[nH]c2ccc(Cl)cc12,0.2,-0.8,-4.7,14.4
CN1CC=C(/C=C/C2=Cc3ccccc3OC2)CC1,-0.1,-7.6,74.7*,-4.0
CCn1c(=C2C(=O)NC(=O)NC2=O)c2cccc3cccc1c32,-0.8,-1.5,14.8,61.1*
O=C(Nc1cccc(N2CCC(NC3CCOCC3)CC2)c1)c1cccc(C(F)(F)F)c1,-0.1,-0.9,-8.7,-7.5
CC(C)(C)n1nc2c(c1NC(=O)c1cc([N+](=O)[O-])ccc1Cl)CSC2,-0.1,2.3,89.5*,-6.8
Cc1nc2sc(C(=O)Nc3nc4ccccc4s3)c(N)c2c(C)c1C,-0.1,1.6,95.8*,7.6
COc1ccc(CN2CCN(C(=O)c3cccs3)CC2)cc1OC,-0.1,-1.8,1.0,36.9
Oc1ccc(/C=N/Nc2nc3ccccc3[nH]2)c(O)c1O,-0.9,-1.1,-17.0,39.5
CCN(c1ccccc1)S(=O)(=O)c1cc(C(=O)Nc2ccc(Br)cc2)ccc1F,0.0,-0.4,4.0,6.2
O=C(Nc1c2c(nn1-c1ccc(F)cc1)CSC2)c1cc([N+](=O)[O-])ccc1Cl,0.0,0.1,85.8*,4.3
